Measurements published in the supplement of paper PMC13380429.

tested on: Vero E6 infected with SARS-CoV-2; assay: inhibition of SARS-CoV-2 cytopathic effect; higher = more antiviral protection, active = above 15; details: 100 nM; 48 h

| Compound | inhibition of SARS-CoV-2 cytopathic effect |
| --- | --- |
| Cc1cccc(N(C)C(=S)Oc2ccc3ccccc3c2)c1 [tolnaftate] | -1.72% (inactive) |
| CCOC(=O)c1ccc(NC2CCCCC2)c(N)c1 [ferrostatin-1] | 2.61% (inactive) |
| COc1cccc(C=NCCN=Cc2cccc(OC)c2[O-])c1[O-].[Cl-].[Mn+3] | 0.89% (inactive) |
| COc1ccc(-c2oc3cc(OC)ccc3c2C(=O)c2ccc(C#N)cc2)cc1 | -3.03% (inactive) |
| CC1(C)S[C@@H]2[C@H](NC(=O)COc3ccccc3)C(=O)N2[C@H]1C(=O)O [penicillin-v-potassium] | -1.93% (inactive) |
| O=C(O)c1cccnc1C(=O)O [quinolinic-acid] | 0.73% (inactive) |
| CCOC(=O)c1ccc(OC(=O)CCCCCNC(=N)N)cc1 [gabexate] | 1.38% (inactive) |
| CCOc1ccc2ccccc2c1C(=O)N[C@@H]1C(=O)N2[C@@H]1SC(C)(C)[C@@H]2C(=O)O [nafcillin] | -1.26% (inactive) |
| COc1ccc(CNC(=O)c2sc3nc(C)cc(C)c3c2N)cc1 | 2.17% (inactive) |

same assay, conditions: 833.33 nM; 48 h

| Compound | inhibition of SARS-CoV-2 cytopathic effect |
| --- | --- |
| C[C@@H]1Cc2c([nH]c3ccccc23)[C@@H](c2c(F)cc(/C=C/C(=O)O)cc2F)N1CC(C)(C)F | -1.93% (inactive) |
| NS(=O)(=O)c1cc2c(cc1Cl)N=CNS2(=O)=O [chlorothiazide] | -0.05% (inactive) |
| CC(C)[C@H]1c2ccc(F)cc2CC[C@@]1(CCN(C)CCCc1nc2ccccc2[nH]1)OC(=O)C1CC1 | -2.65% (inactive) |
| CCCCc1ccc2[nH]c(NC(=O)OC)nc2c1 [parbendazole] | -0.99% (inactive) |
| CC[C@@H](CO)NC(=O)[C@@H]1C=C2c3cccc4[nH]cc(c34)C[C@H]2N(C)C1 [methylergometrine] | 0.13% (inactive) |
| CC(C)N[C@H]1CCn2c(=O)[nH]c3cccc(c32)[C@@H]1O [zilpaterol] | -1.59% (inactive) |
| CCOC(=O)Nc1nc2ccccc2[nH]1 [lobendazole] | -6.72% (inactive) |
| CN(C)c1ccccc1CN1CCCN(Cc2ccccc2N(C)C)C1c1ccncc1 | 0.48% (inactive) |
| CN1C(=O)N(C)C2C1N(C)C(=O)N2C (stereo unspecified) [mebicar] | -1.23% (inactive) |
| CC(=O)Oc1ccccc1C(=O)O [aspirin] | -5.09% (inactive) |
| Cc1c(C(=O)NN2CCCCC2)nn(-c2ccc(Cl)cc2Cl)c1-c1ccc(Cl)cc1 [rimonabant] | 0.01% (inactive) |
| CS(=O)(=O)Nc1ccc([N+](=O)[O-])cc1Oc1ccccc1 [nimesulide] | 2.18% (inactive) |
| O=c1nc2ccccc2c2n1CC(CN1CCN(c3ccccc3)CC1)N2 (stereo unspecified) | 4.08% (inactive) |
| COc1cc(Cc2cnc(N)nc2N)cc(OC)c1OC [trimethoprim] | 2.08% (inactive) |
| CN1[C@@H]2C[C@@H](O)C[C@H]1[C@@H]1O[C@@H]12 [scopine] | 1.5% (inactive) |
| C=CCNc1ncnc2ccc(Br)cc12 | 0.12% (inactive) |
| COc1ccc2cc(C(C)C(=O)Oc3ccc(C(N)=S)cc3)ccc2c1 (stereo unspecified) | 0.55% (inactive) |
| CN[C@H](CC(C)C)C(=O)N[C@H]1C(=O)N[C@@H](CC(N)=O)C(=O)N[C@H]2C(=O)N[C@H]3C(=O)N[C@H](C(=O)N[C@H](C(=O)O)c4cc(O)cc(O)c4-c4cc3ccc4O)[C@H](O[C@H]3C[C@](C)(N)[C@@H](O)[C@H](C)O3)c3ccc(c(Cl)c3)Oc3cc2cc(c3O[C@@H]2O[C@H](CO)[C@@H](O)[C@H](O)[C@H]2O[C@H]2C[C@](C)(NCc3ccc(-c4ccc(Cl)cc4)cc3)[C@@H](O)[C@H](C)O2)Oc2ccc(cc2Cl)[C@H]1O [oritavancin] | 0.82% (inactive) |
| N=C(N)c1ccc(/N=N/Nc2ccc(C(=N)N)cc2)cc1 [diminazene-aceturate] | -14% (inactive) |
| C=CC[N+]1([C@H]2C[C@H]3[C@@H]4CC[C@H]5C[C@H](O)[C@@H](N6CCOCC6)C[C@]5(C)[C@H]4CC[C@]3(C)[C@H]2OC(C)=O)CCCC1 | 1.73% (inactive) |
| C[C@H]1[C@H](C)CC[C@]2(C(=O)O)CC[C@]3(C)C(=CC[C@@H]4[C@@]5(C)C[C@@H](O)[C@H](O)[C@@](C)(CO)[C@@H]5CC[C@]43C)[C@H]12 [asiatic-acid] | 1.12% (inactive) |
| Nn1cnc2cc3ccccc3cc2c1=O [centazolone] | -1.41% (inactive) |
